# In all, about 33,000 sequences were measured (“E-score (-0.5 to 0.5)”: median about -0.016, highest 2% from about 0.3 on). What follows is part of a selection rich in the highest values, with near analogues and random picks from the rest.
# Biological target: T1, Yer184c (UniProt P39961)
# T1 sequence: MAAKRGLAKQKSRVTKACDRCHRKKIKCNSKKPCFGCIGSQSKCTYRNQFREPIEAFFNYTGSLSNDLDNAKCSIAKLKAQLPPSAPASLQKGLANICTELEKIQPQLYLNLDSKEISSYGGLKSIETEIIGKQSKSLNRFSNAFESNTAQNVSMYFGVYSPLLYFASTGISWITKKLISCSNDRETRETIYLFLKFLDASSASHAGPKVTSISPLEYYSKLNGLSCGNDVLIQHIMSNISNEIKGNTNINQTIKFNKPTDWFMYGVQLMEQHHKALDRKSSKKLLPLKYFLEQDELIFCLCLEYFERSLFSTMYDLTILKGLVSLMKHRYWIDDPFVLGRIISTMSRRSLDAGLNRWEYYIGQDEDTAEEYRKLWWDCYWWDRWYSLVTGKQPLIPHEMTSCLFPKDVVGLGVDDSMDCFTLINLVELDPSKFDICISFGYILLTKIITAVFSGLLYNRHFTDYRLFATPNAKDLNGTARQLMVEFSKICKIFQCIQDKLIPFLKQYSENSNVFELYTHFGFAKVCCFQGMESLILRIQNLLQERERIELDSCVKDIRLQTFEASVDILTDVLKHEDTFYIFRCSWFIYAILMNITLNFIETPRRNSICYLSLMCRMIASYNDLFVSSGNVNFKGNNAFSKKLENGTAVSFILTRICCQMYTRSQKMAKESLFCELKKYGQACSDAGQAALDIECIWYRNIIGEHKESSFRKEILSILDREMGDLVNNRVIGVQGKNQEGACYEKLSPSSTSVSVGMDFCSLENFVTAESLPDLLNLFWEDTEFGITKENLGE
# Experiment: PBM E-score (8-mer binding enrichment) (E-score (-0.5 to 0.5)); higher = stronger / more preferred TF binding
# Conditions: protein concentration: 100 nM; construct: GST-full length
# Method in brief: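 Each ungapped eight-base word and its reverse complement, pooled, received an E-score from the Universal PBM Analysis Suite. Underlying scans, normalised with masliner, recorded fluorescent anti-GST bound to GST-tagged yeast transcription factors. These were applied at about 100-200 nM to universal all-10-mer Agilent arrays double-stranded by primer extension.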
row,Sequence,PBM E-score
1,CGCCGGTC,0.228
2,ATTCGGAG,0.205
3,CGCCGGAC,0.28
4,GGAGTACC,-0.219
5,GGCGATTA,0.0843
6,CAACTCCG,0.197
7,CTCACCCA,-0.0925
8,ACGCCGAT,0.151
9,GAATCGGC,0.254
10,CCTTACCG,0.114
11,CCACTAAA,-0.0267
12,AAGCGCTA,0.0496
13,ATTCCGTA,0.322
14,GTCGGCGA,0.134
15,ACGGCTGC,0.0869
16,ATCATTAA,0.307
17,ACGCCCGA,0.056
18,AAACCGCC,0.147
19,CCTGAGTC,-0.0246
20,CAAGCGCA,0.0414
21,TATATTAA,0.274
22,ACAACGGA,0.314
23,TCGGACAA,0.378
24,ACGGCCGC,0.244
25,AGGGGCAT,-0.358
26,TCGGATCA,0.31

row,Sequence,PBM E-score
1,AACCGAGA,0.229
2,ACTGGCAA,-0.0748
3,CAATCCTC,-0.113
4,GGAAAAAA,0.304
5,GGGCGGAA,0.0682
6,ACCGGGAA,0.28
7,CGCGGATC,0.13
8,CAATCCGG,0.316
9,TAATCTGA,-0.00734
10,AGAGACAC,-0.119
11,ACTTCGGC,0.269
12,ACGGAAAA,0.309
13,CGTTCGGC,0.27
14,AATTTCCG,0.406
15,AACCGGCG,0.306
16,AGTGAGAT,-0.107
17,AGTCCGAT,0.19
18,TCCCGGCA,0.256
19,CCGCCGCC,0.0576
20,AGTCGTGG,-0.191
21,ACCCGGCA,0.187
22,AACGGGAA,0.25
23,CGGATGAG,0.171
24,ATAAGATC,-0.0275
25,CAGTCGCG,-0.189
26,ACGCCGGC,0.423

row,Sequence,PBM E-score
1,ATTCCTGG,-0.138
2,AGGGACCG,-0.165
3,CTATATCC,-0.119
4,CAGTGGCC,-0.0943
5,CGGTACCC,-0.0697
6,CCGGATCG,0.352
7,CTTAGTGC,0.081
8,AGGCCGAG,0.143
9,AGATGGCG,0.0474
10,CATCCGAG,0.212
11,AAATGAGC,0.038
12,TCTCGGCA,0.35
13,TGCCGGCA,0.431
14,GATGAGCC,-0.0364
15,ATTGTGAG,0.09
16,CAGGGCTC,-0.226
17,CGTCCCCC,-0.275
18,AACGGAAA,0.408
19,TCCCCGGA,0.224
20,AGAGGGGA,-0.286
21,GAGCCAAA,-0.115
22,CGGCGGTA,0.348
23,ACCCTCGT,-0.116
24,CACAATCA,0.00768
25,CAACGTGC,-0.133
26,CCGAGCAG,0.17

row,Sequence,PBM E-score
1,AATATTCA,0.037
2,AATCTCCG,0.3
3,ACGGCAAG,0.0759
4,CGTTCCGA,0.236
5,GAAAGCTA,0.00964
6,CACCGGCG,0.238
7,GCCGAAGC,0.246
8,ACCCGAAA,0.169
9,ACGGCATC,0.0862
10,TCCCGGAA,0.391
11,AATCCGGC,0.3
12,AATTCGGG,0.103
13,GCCCGAAA,0.171
14,GCGGCCGC,0.261
15,CGTTTCAC,0.135
16,CCGGCTAG,0.277
17,AACGAAGT,-0.0531
18,GTCCGAAA,0.316
19,CCGTCCAA,-0.024
20,AAGGGCGA,-0.211
21,CCCGAGGA,0.0175
22,AGTAACGG,0.101
23,ATTCGGTC,0.244
24,CATTCGAG,-0.0644
25,CGGGGAGC,-0.0385
26,ACTAGTGA,-0.172

row,Sequence,PBM E-score
1,TAGCACGA,0.0455
2,AGGTGAAC,-0.112
3,GCTCGGAC,0.187
4,GTATATAC,-0.0816
5,AAAGCCGG,0.351
6,CACGGAGC,0.14
7,GAAGTGGA,0.0603
8,CGCCGACA,0.18
9,CCTCCGGC,0.3
10,ACCGGACG,0.305
11,TATCCGAA,0.386
12,ACAGTAGT,-0.0892
13,AATAATAG,0.00819
14,GAGCCGAC,0.0364
15,CGATTCAA,-0.0538
16,CCGCGGCG,0.326
17,ATGGCCTC,-0.106
18,TATTCTAA,0.181
19,ATTTTTCG,0.314
20,ACCATTGC,-0.0741
21,ATTTCTTA,0.216
22,GCCGGAAC,0.403
23,TAGACCTA,-0.0542
24,GCCGATAC,0.13
25,CCGGATCA,0.328
26,AAAACCCG,0.163

row,Sequence,PBM E-score
1,AAGGCCGT,0.156
2,CCATAGAC,-0.204
3,ATCGGATA,0.369
4,CTGCCGAC,0.0291
5,GACCGGAC,0.245
6,ATGATAAA,0.271
7,ATAGAAAA,-0.0185
8,AATTCCCT,-0.0636
9,GCGGACAA,0.298
10,AGGCATGG,-0.0826
11,GGACTTTA,0.156
12,AGAAAACC,0.0683
13,ATGCCGGC,0.399
14,AAAAATGC,0.143
15,ATTTAGAC,0.121
16,AGGAACAG,-0.19
17,ATTGCGTC,-0.0563
18,AAACCCAC,0.0014
19,GTTGGTTA,-0.0114
20,AAGCCGGG,0.246
21,CCTTAAGG,-0.0623
22,CCGAGCCA,0.219
23,ATACGGCC,0.153
24,ATTTGCCC,0.0315
25,AGTTATGG,-0.0312
26,GCGGCTAA,0.186

row,Sequence,PBM E-score
1,TCAGATCA,-0.00186
2,ATATATAG,0.282
3,GTTTAAAA,0.162
4,CCGGAACA,0.435
5,ATCCTCGG,0.218
6,CGGGCTTC,0.169
7,ATTAACCC,0.0664
8,CTCGCTTC,-0.0232
9,CATCAATG,-0.0256
10,CTCCAGAG,-0.154
11,TAGCAGAA,0.0545
12,AAACCTGG,-0.147
13,CAAATACG,-0.00546
14,TCGGGAAA,0.309
15,CTATATAC,0.247
16,GTACCGAA,0.227
17,AGTTTCCC,-0.0163
18,GCACGGAA,0.159
19,GACACCTA,-0.129
20,GGTCGGCA,0.112
21,ATATTGGC,-0.0624
22,GGTTCCGA,0.278
23,ACCCGGAA,0.346
24,CAACGCCG,0.294
25,ATTGTCCG,0.345
26,GGGAAACA,0.22

row,Sequence,PBM E-score
1,CACCGGAA,0.368
2,ACTAGCGG,-0.0521
3,CGATCCGA,0.305
4,AAGTCTAA,-0.093
5,AGCTCCAG,-0.151
6,AACAGAAC,0.163
7,CCGTGCCA,-0.127
8,CGCTTATA,0.0756
9,ATTCGGGC,0.141
10,AGTCCCCC,-0.483
11,ACGGACCA,0.327
12,CGAATGCA,0.0594
13,AATAACGA,0.068
14,CGGATCAG,0.224
15,CCGGTTGA,0.321
16,CCGAACTC,0.246
17,CCATTTCC,0.13
18,AGTCTCAG,-0.104
19,TGCGGAAA,0.184
20,CGGAATAC,0.353
21,GCTGGAAA,0.133
22,ACCGTAAA,0.0422
23,CTTGTCTC,0.0611
24,ATGTAGAA,-0.0706
25,AGTGAGAA,0.118
26,ATCGGAAG,0.211

row,Sequence,PBM E-score
1,CTACCCAC,-0.304
2,AGAGTGAG,-0.128
3,CAGCGTCC,-0.0361
4,ATTTCCGC,0.307
5,TATAATAA,0.324
6,AAATATAG,0.189
7,CTCCGGAC,0.328
8,AATTCGGA,0.343
9,AAGCCGGC,0.374
10,ACGCCGAG,0.328
11,AAGTATTC,0.0574
12,AGGAATCA,0.078
13,ATCTCACA,-0.0208
14,CATGCCGC,0.181
15,TCGCTCAA,0.047
16,ACACTAGC,-0.101
17,AGAAATTC,0.077
18,TACTAGTA,0.338
19,TAATATAA,0.339
20,CATTCCGG,0.318
21,AAGAGGAG,-0.115
22,GGGAACAC,0.221

# From the supplement of paper PMC3334620
